Source: PubChem BioAssay (Tox21)
Where “and” joins values, the source holds several entries; their conditions need not be identical. Equal entries are not always repeated. Inconclusive results are not listed. A structure can be active in one record and inactive in another. Calls of active or inactive are those of the source. Unless noted, the call rests on the fitted dose curve; in most records, active means well fitted curve in the direction sought with a large enough effect in the repeat runs; inconclusive means weak or mixed curves; inactive means no such curve, though single readings can be large; an effect the other way counts as inactive or inconclusive.

Columns and labels:
[1] = qHTS assay to identify small molecule agonists of the hypoxia (HIF-1) signaling pathway - cell viability counter screen (AID 1224844; calls by dose curve; further: nearly all actives have a fitted effect of over 50% in size; further: potency means the concentration at half of the fitted maximal effect)
Outline: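 Multiplexed with the HRE beta-lactamase assay, this viability read used CellTiter-Glo luminescence (30 min, RT) on HRE-bla ME-180 cells treated 17 hrs with compounds in 0.5% dialyzed FBS medium.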

[2] = qHTS assay to identify small molecule agonists of H2AX (AID 1224845; active means well fitted activation curve with a large enough effect in the signal ratio in the repeat runs, not every such curve was filed as active; the % refers to the signal ratio; further: on the % scale 0 is the no-effect control and ±100 the full control effect)
Outline: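 Wild-type CHO-K1 cells, plated overnight, exposed 3hr at 37C to 15 concentrations (0.76% DMSO final). Lysed, then HTRF anti-pH2AX (S139) cryptate and anti-H2AX-d2 antibodies, 24 hr room temperature; 665/620 nm emission read.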

[3] = qHTS assay to identify small molecule agonists of the hypoxia (HIF-1) signaling pathway (AID 1224846; active means well fitted activation curve with a large enough effect in the signal ratio in the repeat runs, not every such curve was filed as active; the % refers to the signal ratio; further: on the % scale 0 is the no-effect control and ±100 the full control effect)
Outline: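 Hypoxia-pathway activation was scored as increased beta-lactamase from an HRE-controlled reporter in ME-180 cells; plated at 2,000 cells per well with 0.5% dialyzed FBS, they were exposed 17 hrs to compounds and then given CCF4-AM.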

[4] = qHTS assay to identify small molecule agonists of H2AX - cell viability counter screen (AID 1224847; calls by dose curve; further: nearly all actives have a fitted effect of over 30% in size; further: potency means the concentration at half of the fitted maximal effect)
Outline: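 Wild-type CHO-K1 cells (10% FBS medium) were plated overnight at 37C, exposed to compounds at 15 concentrations for 3 hr at 37C (0.76% DMSO final), and viability was read as CellTiter-Glo luminescence after 30 min at room temperature.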

[5] = qHTS assay to identify small molecule antagonists of the estrogen related receptor (ERR) signaling pathway from Tox21 library (AID 1224848); further: nearly all actives have a fitted effect of over 50% in size; further: potency means the concentration at half of the fitted maximal effect
Outline: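 Luminescent reporter read-out (ONE-Glo) from NTP's ERR cell line after 18 h treatment at 37 C with DMSO-dissolved Tox21 compounds; cells pre-plated 6 h beforehand at 2,000 per well.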

[6] = qHTS assay to identify small molecule agonists of the estrogen related receptor (ERR) signaling pathway from Tox21 library (AID 1224849; calls by dose curve; further: on the % scale 0 is the no-effect control and ±100 the full control effect; nearly all actives have a fitted effect of over 15% in size); conditions: ERR reporter cell line, ONE-Glo luciferase, 18 h
Outline: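 Six hours post-seeding at 37 C/5% CO2, ERR cells receive DMSO-solubilised compounds; after 18 h at 37 C, ONE-Glo reagent is applied and luminescence recorded.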

[7] = qHTS RealTime-Glo MT Cell Viability Assay in HepG2 cells - 24 hour (AID 1224867); further: nearly all actives have a fitted effect of over 50% in size; further: potency means the concentration at half of the fitted maximal effect
Outline: (§1)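 Viability was tracked continuously by NanoLuc luminescence from prosubstrate reduced by living HepG2 cells, at successive time points over 40 h of compound exposure. Cells with reagent were preincubated 5 h at 37 °C before compound addition.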

[8] = qHTS RealTime-Glo MT Cell Viability Assay in HEK293 cells - 32 hour (AID 1224868); further: nearly all actives have a fitted effect of over 50% in size; further: potency means the concentration at half of the fitted maximal effect
Outline: (§2)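 Viability tracked continuously by luminescence as live cells reduce a prosubstrate for NanoLuc; HEK293 cells preincubated 5 h, compound-treated at 37 C, and read at 0, 8, 16, 24, 32 and 40 h.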

[9] = A CellTox Green Cytotoxicity Assay to monitor cytotoxicity in HEK293 cells - 0 hour (AID 1224869)
Outline: (§3)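 Seeding of HEK293 cells together with cytotoxicity dye preceded a 5 h incubation at 37 C/5% CO2. Test compounds in DMSO were then added and fluorescence monitored across 40 h.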

[10] = qHTS RealTime-Glo MT Cell Viability Assay in HepG2 cells - 40 hour (AID 1224870); further: nearly all actives have a fitted effect of over 50% in size; further: potency means the concentration at half of the fitted maximal effect
Outline: (§4)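 HepG2 cells (600/well) mixed with RealTime-Glo MT reagent, settled 5 h at 37 C/5% CO2 before compound addition. Nonlytic NanoLuc luminescence from viable-cell prosubstrate reduction read repeatedly during 40 h treatment at 37 C.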

[11] = A CellTox Green Cytotoxicity Assay to monitor cytotoxicity in HEK293 cells - 40 hour (AID 1224871); further: nearly all actives have a fitted effect of over 45% in size; further: potency means the concentration at half of the fitted maximal effect
Outline: as §3

[12] = qHTS RealTime-Glo MT Cell Viability Assay in HEK293 cells - 16 hour (AID 1224872); further: nearly all actives have a fitted effect of over 50% in size; further: potency means the concentration at half of the fitted maximal effect
Outline: as §2

[13] = qHTS RealTime-Glo MT Cell Viability Assay in HEK293 cells - 40 hour (AID 1224874); conditions: RealTime-Glo luminescence; max response: stronger effect = lower value; further: nearly all actives have a fitted effect of over 50% in size; further: potency means the concentration at half of the fitted maximal effect; on max response: on the % scale 0 is the no-effect control and ±100 the full control effect
Outline: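 Tox21 screen in HEK293 using RealTime-Glo MT chemistry, with cells and reagent co-dispensed. Luminescence proportional to viable cell number was captured at intervals during 40 h compound exposure at 37 C.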

[14] = A CellTox Green Cytotoxicity Assay to monitor cytotoxicity in HEK293 cells - 24 hour (AID 1224875); further: on the % scale 0 is the no-effect control and ±100 the full control effect; nearly all actives have a fitted effect of over 45% in size
Outline: as §3

[15] = A CellTox Green Cytotoxicity Assay to monitor cytotoxicity in HepG2 cells - 16 hour (AID 1224876); further: nearly all actives have a fitted effect of over 45% in size; further: potency means the concentration at half of the fitted maximal effect
Outline: (§5)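 Nonlytic assay: viable cells exclude the dye, so fluorescence scales with cell death. HepG2 at 600 cells/well, compounds added after 5 h, signal read across 40 h.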

[16] = qHTS RealTime-Glo MT Cell Viability Assay in HepG2 cells - 32 hour (AID 1224877); further: nearly all actives have a fitted effect of over 55% in size; further: potency means the concentration at half of the fitted maximal effect
Outline: as §1

[17] = A CellTox Green Cytotoxicity Assay to monitor cytotoxicity in HepG2 cells - 24 hour (AID 1224878); further: nearly all actives have a fitted effect of over 45% in size; further: potency means the concentration at half of the fitted maximal effect; on Cytotoxicity: on the % scale 0 is the no-effect control and ±100 the full control effect
Outline: as §5

[18] = A CellTox Green Cytotoxicity Assay to monitor cytotoxicity in HepG2 cells - 40 hour (AID 1224879); further: nearly all actives have a fitted effect of over 40% in size; further: potency means the concentration at half of the fitted maximal effect
Outline: as §5

[19] = qHTS RealTime-Glo MT Cell Viability Assay in HepG2 cells - 8 hour (AID 1224873); further: nearly all actives have a fitted effect of over 55% in size; further: potency means the concentration at half of the fitted maximal effect
Outline: as §4

[20] = biological target: Thyrotropin receptor (Homo sapiens) (UniProt P16473); assay: qHTS assay to identify small molecule agonists of the thyroid stimulating hormone receptor (TSHR) signaling pathway (AID 1224843; calls by dose curve)
Outline: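 Steps: seed 800 TSHR-HEK293 cells per well; add test compound and hold 30 min at ambient temperature; dispense cAMP-d2 then anti-cAMP cryptate; incubate 1 h at ambient; measure fluorescence intensity.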

Chain of Thyrotropin receptor (Homo sapiens) (P16473 whole entry, looked up): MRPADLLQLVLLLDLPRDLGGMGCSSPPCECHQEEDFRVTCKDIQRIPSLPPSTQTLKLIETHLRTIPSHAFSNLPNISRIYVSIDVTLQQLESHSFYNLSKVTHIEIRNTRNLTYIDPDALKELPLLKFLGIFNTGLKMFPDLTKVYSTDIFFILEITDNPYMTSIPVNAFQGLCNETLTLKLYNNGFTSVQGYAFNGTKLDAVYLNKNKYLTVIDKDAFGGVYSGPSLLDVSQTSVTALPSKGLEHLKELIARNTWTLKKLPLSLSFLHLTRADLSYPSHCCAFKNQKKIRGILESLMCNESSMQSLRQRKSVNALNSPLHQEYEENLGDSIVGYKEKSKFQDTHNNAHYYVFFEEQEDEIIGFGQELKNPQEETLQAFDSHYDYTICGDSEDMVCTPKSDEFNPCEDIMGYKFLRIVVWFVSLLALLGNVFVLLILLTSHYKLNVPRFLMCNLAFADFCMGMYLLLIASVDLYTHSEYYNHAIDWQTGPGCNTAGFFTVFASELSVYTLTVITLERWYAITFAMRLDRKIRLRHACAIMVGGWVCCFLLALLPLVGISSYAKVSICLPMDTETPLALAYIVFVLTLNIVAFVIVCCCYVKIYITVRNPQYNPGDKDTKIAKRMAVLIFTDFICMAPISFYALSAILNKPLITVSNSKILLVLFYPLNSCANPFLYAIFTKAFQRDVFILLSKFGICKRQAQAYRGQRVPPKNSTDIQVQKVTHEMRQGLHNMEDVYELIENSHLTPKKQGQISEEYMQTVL

COc1ccc(C(Cl)=C(c2ccc(OC)cc2)c2ccc(OC)cc2)cc1
active: Potency [5] 21.6 µM and 27.3 µM and 26.6 µM
inactive: Potency [1] | Potency [2] | outcome [3] | Potency [4] | activity change, positive = activation ([6]; at 42.5 µM (top of the series)) -32.5% | activity change, positive = activation ([6]; at 92.4 µM (top of the series)) -45.8% and -43.7% | Potency [7] | Potency [8] | Potency [9] | Potency [10] | Potency [11] | Potency [12] | max response [13] -17.7% | Potency [14] | Potency [15] | Potency [16] | Potency [17] | Potency [18]

CCN(Cc1c(F)cccc1Cl)c1c([N+](=O)[O-])cc(C(F)(F)F)cc1[N+](=O)[O-]
inactive: outcome [3] | activity change, positive = activation ([6]; at 92.4 µM (top of the series)) -20.2% | Potency [7] | Potency [9] | Potency [10] | Potency [11] | Potency [14] | Potency [15] | Potency [16] | Potency [17] | Potency [18]
active: Potency [1] 21.9 µM | Potency [5] 61.1 µM | Potency [8] 49 µM | Potency [12] 27.5 µM | Potency [13] 54.9 µM

Nc1ccc(O)c([N+](=O)[O-])c1
active: activity change, positive = activation ([6]; at 92.4 µM (top of the series)) 60.3%
inactive: Potency [1] | outcome [3] | Potency [4] | Potency [5] | Potency [7] | Potency [9] | Potency [10] | Potency [12] | Potency [19] | Potency [14] | Potency [15] | Potency [16] | Potency [17] | Potency [18]

C[C@](N)(Cc1ccc(O)c(O)c1)C(=O)O
inactive: Potency [1] | outcome [3] | Potency [4] | Potency [7] | Potency [8] | Potency [9] | Potency [10] | Potency [11] | Potency [12] | Potency [19] | max response [13] -19.7% and -21.3% and 9.87% | Potency [14] | Potency [15] | Potency [16] | Potency [17] | Potency [18]

CC1(C)O[C@@H]2C[C@H]3[C@@H]4CCC5=CC(=O)C=C[C@]5(C)[C@@]4(F)[C@@H](O)C[C@]3(C)[C@]2(C(=O)CO)O1
inactive: Potency [1] | outcome [3] | Potency [4] | Potency [5] | activity change, positive = activation ([6]; at 42.5 µM (top of the series)) -6.5% | activity change, positive = activation ([6]; at 92.4 µM (top of the series)) -23.9% and -13.8% | Potency [7] | Potency [8] | Potency [9] | Potency [10] | Potency [12] | Potency [19] | max response [13] -22.1% and -11.6% and -2.14% | Potency [15] | Potency [16] | Potency [17] | Potency [18]
inactive and 9.52 µM (active): Potency [11]

COc1ccc(OC(F)(F)F)cc1CN[C@H]1CCCN[C@H]1c1ccccc1
inactive: outcome [3] | Potency [9]
active: Potency [4] 113 µM | Potency [7] 54.9 µM | Potency [8] 43.6 µM | Potency [10] 54.9 µM | Potency [12] 49 µM | Potency [13] 43.6 µM | Potency [15] 54.9 µM | Potency [16] 54.9 µM | Potency [17] 49 µM | Potency [18] 49 µM

O=S1(=O)OC(c2ccc(O)cc2)(c2ccc(O)cc2)c2ccccc21
inactive: Potency [1] | outcome [3] | Potency [4] | Potency [5] | activity change, positive = activation ([6]; at 42.5 µM (top of the series)) -3.19% | activity change, positive = activation ([6]; at 92.4 µM (top of the series)) -32% and -12.4% | Potency [8] | Potency [9] | Potency [11] | Potency [12] | max response [13] -23.8% | Potency [14] | Potency [15] | Potency [17] | Potency [18]
49 µM (active) and inactive: Potency [7] | Potency [10] | Potency [19] | Potency [16]

NS(=O)(=O)O
inactive: Potency [1] | outcome [3] | Potency [4] | Potency [7] | Potency [8] | Potency [9] | Potency [10] | Potency [11] | Potency [12] | Potency [19] | max response [13] 0.202% [middle of 4 runs] | Potency [14] | Potency [15] | Potency [16] | Potency [17] | Potency [18]

C=C1CC[C@H](O)C/C1=C\C=C1/CCC[C@]2(C)[C@@H]([C@H](C)CCCC(C)C)CC[C@@H]12
inactive: Potency [7] | Potency [9] | Potency [10] | Potency [19] | Potency [14] | Potency [15] | Potency [16] | Potency [17] | Potency [18]
active: Potency [20] 19.2 µM | Potency [1] 38.5 µM | Potency [4] 112 µM | Potency [8] 43.2 µM | Potency [12] 38.5 µM | Potency [13] 43.2 µM
